# Assay outcomes (PubChem)
# Pol eta inh-1: inhibitors of human DNA polymerase eta. recombinant Pol eta, fluorescent DNA replication assay. Potency, µM (doses to about 114 µM), inactives show at the top dose activity change, negative = inhibition, usual class: inhibitors. 390,000 compounds, 1.2% hits. Q9Y253. AID 588591; also: potency is read from the fitted curve at half-maximal effect; % is scaled to controls: 0 for no effect and ±100 for the full control effect
#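 Fluorescent replication assay: 50 nM final substrate added after a 15 min room-temperature compound preincubation with 10 nM enzyme. Signal taken at 0 min and again at 10 min.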
# Pol iota inh: inhibitors of human DNA polymerase iota. Pol iota fluorescent replication assay, 10 min. 390,000 compounds, 1% hits. Q9UNA4. Potency, µM (highest dose often 115 µM), without a hit: at the highest dose activity, negative = inhibition, actives largely listed as inhibitors; also: potency is read from the fitted curve at half-maximal effect
#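 Pol iota at 10 nM preincubated 15 min with compounds at room temperature; reaction started with fluorescent substrate, 50 nM final. Fluorescence read kinetically at 0 and 10 min; buffer-only wells as negative control.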
# Pol kappa inh-1: blocks human DNA polymerase kappa activity; Q9UBT6; purified Pol kappa, fluorescent DNA synthesis assay, 10 min; AID 588579; Potency, µM (titrated, usually from 107 µM), without a hit: at the top dose activity, negative = inhibition, usual class: inhibitors; 400,000 compounds, 0.53% hits; also: potency is read from the fitted curve at half-maximal effect; % is scaled to controls: 0 for no effect and ±100 for the full control effect
#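 Here, compound and 10 nM enzyme are combined for 15 min at room temperature; adding 50 nM substrate (final) starts DNA synthesis, tracked by fluorescence at 0 and 10 min against buffer-only wells.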
# WRN helicase inh: blocks human WRN helicase. WRN helicase unwinding, fluorescent forked duplex, kinetic. Potency, µM (highest dose often 114 µM), for the others: top-dose activity change, negative = inhibition, actives largely listed as inhibitors. 360,000 compounds, 0.46% hits; also: potency is read from the fitted curve at half-maximal effect; % is scaled to controls: 0 for no effect and ±100 for the full control effect; nearly all actives have a fitted effect of over 55% in size
#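 WRN at 20 nM final was preincubated with compound for 15 min at room temperature; reaction started with 100 nM forked duplex oligonucleotide carrying fluorophore and quencher plus 2 mM ATP (final). Unwinding followed kinetically by red fluorescence (ex 525/em 598 nm).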
# Pol beta inh: DNA polymerase beta (human) inhibition. P06746. Potency, µM (top dose mostly 114 µM), for the others: top-dose activity change, negative = inhibition, hits mostly inhibitors. 340,000 compounds, 1.3% hits. AID 485314. Pol beta primer extension/strand displacement, fluorescence kinetic; also: potency is read from the fitted curve at half-maximal effect; % is scaled to controls: 0 for no effect and ±100 for the full control effect
#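 Enzyme-only controls used 10 nM Pol beta; buffer lacking enzyme served as negative control. Compound preincubated 15 min, then 50 nM substrate added; 0 and 10 min reads at room temperature.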
# FEN1 inhibitor: blocks human flap endonuclease 1. Recombinant FEN1 flap cleavage, fluorescence, 15 min. AID 588795. 390,000 compounds, 0.35% hits. P39748. Potency, µM (series often up to 114 µM), without a hit: at the highest dose activity change, negative = inhibition, hits mostly inhibitors; also: potency is read from the fitted curve at half-maximal effect; % is scaled to controls: 0 for no effect and ±100 for the full control effect; nearly all actives have a fitted effect of over 65% in size
# Target sequence (P39748 whole entry, looked up): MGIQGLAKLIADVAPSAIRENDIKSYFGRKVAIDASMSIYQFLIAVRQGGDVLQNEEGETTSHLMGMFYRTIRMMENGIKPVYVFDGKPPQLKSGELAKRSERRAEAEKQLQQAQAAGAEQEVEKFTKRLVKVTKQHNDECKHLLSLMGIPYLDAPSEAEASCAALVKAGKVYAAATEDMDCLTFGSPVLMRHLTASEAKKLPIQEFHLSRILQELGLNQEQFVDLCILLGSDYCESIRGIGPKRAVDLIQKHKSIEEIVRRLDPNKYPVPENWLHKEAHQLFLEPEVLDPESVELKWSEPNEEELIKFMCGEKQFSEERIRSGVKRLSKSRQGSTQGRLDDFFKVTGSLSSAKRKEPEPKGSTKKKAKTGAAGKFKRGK
#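 Quantitative HTS format: each compound was titrated, incubated with 10 nM nuclease for 15 min at room temperature, then challenged with flap substrate at 50 nM final. Signal change over 15 min gave concentration–effect curves.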
# GALK confirm: confirmation of human galactokinase (GALK) inhibitors; shares compounds with Pol eta inh-1; purified GALK, Kinase-Glo ATP depletion luminescence; Potency, µM (titrated, usually from 115 µM), for inactives: at the top dose activity, negative = inhibition, most hits filed as inhibitors; 150 compounds, 70% hits
# GALK redox cs: redox cycling activity in phenol red-HRP assay; shares compounds with Pol eta inh-1; Phenol red-HRP H2O2 redox cycling, absorbance 600 nm; Potency, µM (series often up to 115 µM), without a hit: at the highest dose activity change, negative = H2O2 signal, hits mostly inhibitors; 150 compounds, 40% hits; AID 2035
# HEK293 viability: HEK-293 cytotoxicity, GALK inhibitor secondary; 170 compounds, 10% hits; AID 2547; HEK-293 viability, ATP luminescence (CellTiter-Glo), 24/48 h; shares compounds with Pol eta inh-1; Potency, µM (doses to about 46.1 µM), for inactives: top-dose activity change, negative = cytotoxicity, hits mostly inhibitors; also: potency is read from the fitted curve at half-maximal effect; % is scaled to controls: 0 for no effect and ±100 for the full control effect
# Pol kappa inh-2: confirmation of human DNA polymerase kappa inhibitors; purified Pol-kappa, fluorescent strand-displacement substrate; Potency, µM, hits mostly inhibitors; shares compounds with Pol eta inh-1; 920 compounds, 76% hits; AID 720501; also: potency is read from the fitted curve at half-maximal effect
# Pol eta inh-2: confirmation of human DNA polymerase eta inhibitors | shares compounds with Pol eta inh-1 | Pol eta primer extension, TAMRA/BHQ fluorescence, 10 min | Potency, µM, usual class: inhibitors | 2,600 compounds, 64% hits; also: potency is read from the fitted curve at half-maximal effect
# Numbers without * were called inactive; ? = inconclusive; / = not tested or not shown; [ ] = another dose, or the depositor's remark. Shown are actives, neighbours in structure and some others; about 2.4% of the full set was active somewhere. Calls follow the shape of the dose curve; as a rule, active = well fitted curve in the direction sought with a large enough effect; inconclusive = small, poorly fitted or top-dose-only effect, or another doubt; inactive = no such curve, though single readings can be large; an effect the other way counts as inactive or inconclusive.
SMILES,Pol eta inh-1,Pol iota inh,Pol kappa inh-1,WRN helicase inh,Pol beta inh,FEN1 inhibitor,Pol eta inh-2,others
COc1ccc(N=C2S/C(=C\c3ccc(OC(C)C(=O)O)c(OC)c3)C(=O)N2CCc2c[nH]c3ccccc23)cc1 (centres undefined),32µM*,?,?,-12%,35µM*,?,/,GALK confirm=42µM*;GALK redox cs=-5%;HEK293 viability=10%
Cc1c(Cl)cnn1CC(=O)NC1C(=O)N2C(C(=O)O)=C(CSc3nnnn3C)CSC12 (centres undefined),22µM*,?,?,-12%[11.6 µM],20µM*,-21%,43*,
Cc1ccc(NC(=O)C(C)OC(=O)c2cc(=O)[nH]c3ccccc23)cc1S(=O)(=O)N1CCOCC1 (centres undefined),18µM*,25µM*,89µM*,?,/,-4%,?,
O=C(c1ccc2nc(-c3ccco3)c(-c3ccco3)nc2c1)N1CCN(c2ncccn2)CC1,?,?,?,45µM*,40µM*,-15%,?,
COc1cccc(Cn2c(=O)c(C)nc3cnc(N(C)C)nc32)c1,/,/,-2%[60.1 µM],/,/,/,/,
O=C(COC(=O)CCC(=O)c1ccc(Cl)cc1)NCc1ccco1,25µM*,45µM*,?,?,35µM*,-3%,76*,
CC(=O)Nc1ccc(S(=O)(=O)Nc2cc([N+](=O)[O-])ccc2C)cc1,-1%,42%,-3%,-30%,11%,-5%,/,
CN(C)c1ccc(/C=C/c2cc(/C=C/c3ccc(N(C)C)cc3)c3ccccc3n2)cc1,/,?,-4%,/,/,?,/,
Cc1ccc(NC(=O)CC(=O)Nc2ccc(C)cc2C)c(C)c1,-9%,3%,8%,14%,39%,0%,/,
O=C1C=C(c2ccc(-c3ccccc3)cc2)C[C@@H](c2ccc3c(c2)OCO3)C1,-6%,16%,0%,-1%,/,18%,/,
NS(=O)(=O)c1ccc(NC(=S)NNC(=O)c2ccc(Br)o2)cc1,-15%,19%,-3%,2%,96%,5%,/,GALK confirm=?;GALK redox cs=-2%;HEK293 viability=19%
CCc1sc(/C=C(/C#N)C(N)=S)cc1[N+](=O)[O-],20µM*,?,-21%,?,?,-16%,43*,
O=C1CCCCC2CCCCN12 (centres undefined),/,/,-15%[158 µM],/,/,/,/,
